Drawing on article PMC7862700, “An all-to-all approach to the identification of sequence-specific readers for epigenetic DNA modifications on cytosine”, this text covers binding signal for one sequence.

Holding throughout (assay): DAPPL (digital affinity profiling via proximity ligation, sequencing); 10 mM Tris-HCl pH 7.5, 50 mM NaCl, 1 mM DTT, 4% glycerol, room temperature, 30 min; GST-TFs on glutathione beads, 16-mer random dsDNA library, 0.1% formaldehyde crosslink after washing; high values mean tight binding
Holding throughout (details): protein: recombinant; tags: N-terminal GST; dsDNA, one strand shown

Test [1] addresses T1, FLI1 (Homo sapiens, UniProt Q01543 1-452).
T1 sequence: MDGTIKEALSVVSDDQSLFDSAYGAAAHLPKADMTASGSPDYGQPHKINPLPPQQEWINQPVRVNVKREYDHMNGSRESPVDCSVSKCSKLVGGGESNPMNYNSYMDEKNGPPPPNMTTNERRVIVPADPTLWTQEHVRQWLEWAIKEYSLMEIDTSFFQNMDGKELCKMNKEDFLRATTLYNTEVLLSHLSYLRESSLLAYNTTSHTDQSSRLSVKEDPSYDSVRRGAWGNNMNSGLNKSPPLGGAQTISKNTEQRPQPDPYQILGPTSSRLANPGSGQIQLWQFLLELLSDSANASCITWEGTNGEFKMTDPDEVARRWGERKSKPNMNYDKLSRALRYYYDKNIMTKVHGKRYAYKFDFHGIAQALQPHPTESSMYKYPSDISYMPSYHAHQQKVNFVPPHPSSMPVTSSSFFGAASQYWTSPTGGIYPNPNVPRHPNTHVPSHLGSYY
An outline of the steps: (§1)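 Pools of DNA-barcoded human transcription factors, expressed in yeast as GST fusions on glutathione beads and combined with a tag-only sample, were incubated with 200 nmole of a 16-mer random double-stranded DNA library. Incubation took 30 min at room temperature in Tris/NaCl/DTT/glycerol buffer and was followed by washing, 0.1% formaldehyde crosslinking, proximity ligation (BsaI/T4 ligase, 1 h, 37 °C), PCR amplification and sequencing on an Illumina NextSeq500. Binding signal is the ratio of a hexamer's read frequency for a factor to its frequency for the tag-only sample.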

Test [2] deals with T2, ELK1 (Homo sapiens, UniProt P19419 1-428).
T2 sequence: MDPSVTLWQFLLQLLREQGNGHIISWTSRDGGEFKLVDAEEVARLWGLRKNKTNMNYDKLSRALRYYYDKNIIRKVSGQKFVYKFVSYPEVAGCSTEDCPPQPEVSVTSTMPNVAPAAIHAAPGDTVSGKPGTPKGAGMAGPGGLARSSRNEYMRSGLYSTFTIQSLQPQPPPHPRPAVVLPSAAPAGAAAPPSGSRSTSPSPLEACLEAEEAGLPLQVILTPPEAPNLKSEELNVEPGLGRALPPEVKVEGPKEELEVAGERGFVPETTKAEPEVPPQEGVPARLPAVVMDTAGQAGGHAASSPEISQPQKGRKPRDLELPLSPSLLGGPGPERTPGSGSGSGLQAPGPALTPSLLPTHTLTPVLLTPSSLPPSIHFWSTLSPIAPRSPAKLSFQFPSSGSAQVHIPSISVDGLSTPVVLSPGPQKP
Summed up: as §1

In test [3] the target is T3, GABPA (Homo sapiens, UniProt Q06546 1-454).
T3 sequence: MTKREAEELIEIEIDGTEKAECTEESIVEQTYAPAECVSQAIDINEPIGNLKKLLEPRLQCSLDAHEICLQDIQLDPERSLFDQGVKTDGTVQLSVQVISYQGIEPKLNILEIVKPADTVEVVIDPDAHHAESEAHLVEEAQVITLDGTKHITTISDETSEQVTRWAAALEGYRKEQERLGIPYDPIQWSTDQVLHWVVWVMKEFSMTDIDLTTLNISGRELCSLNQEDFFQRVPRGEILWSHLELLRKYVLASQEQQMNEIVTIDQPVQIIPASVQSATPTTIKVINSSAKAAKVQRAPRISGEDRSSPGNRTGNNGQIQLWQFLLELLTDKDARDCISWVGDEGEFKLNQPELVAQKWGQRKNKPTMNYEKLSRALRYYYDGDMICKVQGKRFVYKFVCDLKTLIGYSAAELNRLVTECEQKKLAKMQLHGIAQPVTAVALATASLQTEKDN
Summed up:
as §1

Test [4] concerns the target T4, ERG (Homo sapiens, UniProt P11308 1-479).
T4 sequence: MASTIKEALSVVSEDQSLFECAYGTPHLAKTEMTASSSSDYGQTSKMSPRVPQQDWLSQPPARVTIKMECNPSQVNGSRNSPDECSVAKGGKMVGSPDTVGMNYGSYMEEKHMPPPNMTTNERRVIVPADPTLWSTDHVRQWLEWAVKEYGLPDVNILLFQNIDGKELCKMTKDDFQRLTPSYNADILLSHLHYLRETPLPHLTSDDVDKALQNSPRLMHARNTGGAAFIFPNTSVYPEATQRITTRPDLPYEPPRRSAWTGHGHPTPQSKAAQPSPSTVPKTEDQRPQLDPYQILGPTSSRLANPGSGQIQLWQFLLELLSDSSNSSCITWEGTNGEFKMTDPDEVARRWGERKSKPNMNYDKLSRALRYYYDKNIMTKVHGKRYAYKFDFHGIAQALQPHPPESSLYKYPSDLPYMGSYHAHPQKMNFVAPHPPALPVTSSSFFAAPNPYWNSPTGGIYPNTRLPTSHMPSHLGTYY
An outline of the steps: as §1

Test [5] addresses ELF1 (Homo sapiens, UniProt P32519 1-619). Summed up: as §1
Test [6] deals with T5, EHF (Homo sapiens, UniProt Q9NZC4 1-300).
T5 sequence: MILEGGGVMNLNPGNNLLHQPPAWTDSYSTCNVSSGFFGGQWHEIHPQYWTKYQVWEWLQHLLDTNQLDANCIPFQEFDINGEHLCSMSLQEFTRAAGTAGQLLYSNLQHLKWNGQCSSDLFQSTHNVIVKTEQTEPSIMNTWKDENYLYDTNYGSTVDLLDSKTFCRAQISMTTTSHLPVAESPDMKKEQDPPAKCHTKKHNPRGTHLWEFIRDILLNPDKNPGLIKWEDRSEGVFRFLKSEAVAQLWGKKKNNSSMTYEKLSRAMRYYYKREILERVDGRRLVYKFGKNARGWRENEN
An outline of the steps:
as §1

The target of test [7] is SPI1 (Homo sapiens, UniProt P17947 1-270). An outline of the steps:
as §1

The target in test [8] is SPIB (Homo sapiens, UniProt Q01892 1-262). An outline of the steps:
as §1

Test [9] concerns the target T6, FEV (Homo sapiens, UniProt Q99581 1-238).
T6 sequence: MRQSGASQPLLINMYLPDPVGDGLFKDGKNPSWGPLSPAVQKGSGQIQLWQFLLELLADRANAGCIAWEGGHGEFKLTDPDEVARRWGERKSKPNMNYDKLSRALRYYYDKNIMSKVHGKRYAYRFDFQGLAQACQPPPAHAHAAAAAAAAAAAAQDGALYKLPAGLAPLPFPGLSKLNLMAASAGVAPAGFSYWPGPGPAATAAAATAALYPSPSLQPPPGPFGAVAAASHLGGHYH
An outline of the steps:
as §1

Test [10] has as its target ETV5 (Homo sapiens, UniProt P41161 1-510). Summed up: as §1
For test [11], the target named is T7, SPIC (Homo sapiens, UniProt Q8N5J4 1-248).
T7 sequence: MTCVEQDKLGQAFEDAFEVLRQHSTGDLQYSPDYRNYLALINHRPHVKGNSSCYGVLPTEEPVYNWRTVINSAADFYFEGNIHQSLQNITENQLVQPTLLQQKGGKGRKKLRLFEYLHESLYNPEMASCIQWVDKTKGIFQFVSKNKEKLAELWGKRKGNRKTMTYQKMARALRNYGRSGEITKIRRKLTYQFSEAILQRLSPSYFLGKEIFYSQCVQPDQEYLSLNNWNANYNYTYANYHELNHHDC
An outline of the steps:
as §1

Test [12] concerns the target ELF4 (Homo sapiens, UniProt Q99607 1-663). Summed up: as §1
In test [13] the target is ETV1 (Homo sapiens, UniProt P50549 1-477). An outline of the steps:
as §1

Test [14] concerns the target T8, ERF (Homo sapiens, UniProt P50548 1-548).
T8 sequence: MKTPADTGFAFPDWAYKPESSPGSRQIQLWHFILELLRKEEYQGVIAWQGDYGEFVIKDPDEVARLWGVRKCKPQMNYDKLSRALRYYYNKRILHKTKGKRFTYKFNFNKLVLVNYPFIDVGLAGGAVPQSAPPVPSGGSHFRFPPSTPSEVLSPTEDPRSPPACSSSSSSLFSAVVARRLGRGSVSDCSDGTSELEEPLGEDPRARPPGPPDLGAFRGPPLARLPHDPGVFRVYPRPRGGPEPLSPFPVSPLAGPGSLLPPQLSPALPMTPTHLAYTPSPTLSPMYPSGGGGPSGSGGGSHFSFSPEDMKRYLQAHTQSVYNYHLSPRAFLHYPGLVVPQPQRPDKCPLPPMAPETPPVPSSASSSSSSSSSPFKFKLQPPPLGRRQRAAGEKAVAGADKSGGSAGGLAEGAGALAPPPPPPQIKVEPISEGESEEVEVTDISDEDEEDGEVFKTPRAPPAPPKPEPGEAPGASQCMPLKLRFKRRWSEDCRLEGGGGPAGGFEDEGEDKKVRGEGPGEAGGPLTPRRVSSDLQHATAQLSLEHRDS
Summed up: as §1

For test [15], the target named is T9, ETS2 (Homo sapiens, UniProt P15036 1-469).
T9 sequence: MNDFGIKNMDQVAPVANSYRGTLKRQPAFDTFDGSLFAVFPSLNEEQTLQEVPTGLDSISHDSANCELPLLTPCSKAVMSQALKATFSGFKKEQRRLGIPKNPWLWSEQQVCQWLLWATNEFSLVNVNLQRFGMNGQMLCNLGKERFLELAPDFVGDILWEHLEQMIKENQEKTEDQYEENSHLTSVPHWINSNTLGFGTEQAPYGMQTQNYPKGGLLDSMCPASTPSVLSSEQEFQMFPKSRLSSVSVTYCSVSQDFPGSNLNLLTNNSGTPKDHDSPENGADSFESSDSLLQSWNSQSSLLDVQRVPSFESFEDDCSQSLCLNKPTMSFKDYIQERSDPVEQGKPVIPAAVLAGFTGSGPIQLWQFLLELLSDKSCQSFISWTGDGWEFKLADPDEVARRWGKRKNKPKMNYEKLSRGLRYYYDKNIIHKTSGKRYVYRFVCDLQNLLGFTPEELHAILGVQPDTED
Summed up: as §1

Test [16] deals with T10, SPDEF (Homo sapiens, UniProt O95238 1-335).
T10 sequence: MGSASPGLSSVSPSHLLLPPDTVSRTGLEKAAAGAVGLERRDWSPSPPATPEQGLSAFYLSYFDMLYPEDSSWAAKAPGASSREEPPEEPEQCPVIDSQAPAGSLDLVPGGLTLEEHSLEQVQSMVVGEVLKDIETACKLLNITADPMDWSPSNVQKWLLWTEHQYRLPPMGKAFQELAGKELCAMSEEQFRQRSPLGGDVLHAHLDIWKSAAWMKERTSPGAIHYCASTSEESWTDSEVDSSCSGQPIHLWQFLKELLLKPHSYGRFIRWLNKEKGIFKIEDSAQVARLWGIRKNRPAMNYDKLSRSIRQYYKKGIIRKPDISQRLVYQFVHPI
An outline of the steps: as §1

Test [17] has as its target T11, ELF5 (Homo sapiens, UniProt Q9UKW6-2 1-255).
T11 sequence: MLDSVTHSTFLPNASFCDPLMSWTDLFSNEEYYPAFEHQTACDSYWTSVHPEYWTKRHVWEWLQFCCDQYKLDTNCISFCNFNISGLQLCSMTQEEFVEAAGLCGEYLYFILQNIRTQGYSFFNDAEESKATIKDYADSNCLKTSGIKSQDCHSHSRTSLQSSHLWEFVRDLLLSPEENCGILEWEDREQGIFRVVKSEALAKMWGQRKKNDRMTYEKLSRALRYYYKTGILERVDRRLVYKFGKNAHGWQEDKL
An outline of the steps: as §1

Test [18] deals with T12, ETV3 (Homo sapiens, UniProt P41162-2 1-143).
T12 sequence: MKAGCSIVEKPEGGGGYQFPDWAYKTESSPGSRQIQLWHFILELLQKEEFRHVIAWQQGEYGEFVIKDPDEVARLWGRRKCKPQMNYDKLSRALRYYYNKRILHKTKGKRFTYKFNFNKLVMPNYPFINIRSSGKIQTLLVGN
Summed up: as §1

The target in test [19] is ETV6 (Homo sapiens, UniProt P41212 1-452). An outline of the steps:
as §1

Sequence of ETV6 (P41212 whole entry): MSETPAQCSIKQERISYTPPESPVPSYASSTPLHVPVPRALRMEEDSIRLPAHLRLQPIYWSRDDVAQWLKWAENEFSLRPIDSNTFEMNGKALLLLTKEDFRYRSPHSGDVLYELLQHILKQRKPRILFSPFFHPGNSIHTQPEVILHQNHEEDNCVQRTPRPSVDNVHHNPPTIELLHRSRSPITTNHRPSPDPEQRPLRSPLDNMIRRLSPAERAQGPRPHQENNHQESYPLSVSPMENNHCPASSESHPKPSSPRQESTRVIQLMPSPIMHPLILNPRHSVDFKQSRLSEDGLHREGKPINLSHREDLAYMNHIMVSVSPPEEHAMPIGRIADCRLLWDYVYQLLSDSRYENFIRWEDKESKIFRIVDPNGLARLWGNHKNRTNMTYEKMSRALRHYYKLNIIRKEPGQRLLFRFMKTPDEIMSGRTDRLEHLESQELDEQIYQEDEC
Sequence of ETV5 (P41161 whole entry): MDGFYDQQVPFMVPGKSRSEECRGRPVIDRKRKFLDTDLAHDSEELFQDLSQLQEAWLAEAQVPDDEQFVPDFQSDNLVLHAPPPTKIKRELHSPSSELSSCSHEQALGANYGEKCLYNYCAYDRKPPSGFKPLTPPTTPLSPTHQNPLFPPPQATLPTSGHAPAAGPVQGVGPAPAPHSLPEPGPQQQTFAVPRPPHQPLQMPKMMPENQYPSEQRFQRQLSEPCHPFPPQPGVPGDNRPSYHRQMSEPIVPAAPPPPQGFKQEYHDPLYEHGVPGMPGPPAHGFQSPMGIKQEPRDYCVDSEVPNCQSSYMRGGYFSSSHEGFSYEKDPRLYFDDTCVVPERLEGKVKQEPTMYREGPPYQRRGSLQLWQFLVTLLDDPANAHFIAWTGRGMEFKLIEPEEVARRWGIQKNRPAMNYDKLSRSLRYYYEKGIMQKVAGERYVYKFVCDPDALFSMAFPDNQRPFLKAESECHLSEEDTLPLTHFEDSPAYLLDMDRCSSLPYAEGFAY
Sequence of ELF4 (Q99607 whole entry): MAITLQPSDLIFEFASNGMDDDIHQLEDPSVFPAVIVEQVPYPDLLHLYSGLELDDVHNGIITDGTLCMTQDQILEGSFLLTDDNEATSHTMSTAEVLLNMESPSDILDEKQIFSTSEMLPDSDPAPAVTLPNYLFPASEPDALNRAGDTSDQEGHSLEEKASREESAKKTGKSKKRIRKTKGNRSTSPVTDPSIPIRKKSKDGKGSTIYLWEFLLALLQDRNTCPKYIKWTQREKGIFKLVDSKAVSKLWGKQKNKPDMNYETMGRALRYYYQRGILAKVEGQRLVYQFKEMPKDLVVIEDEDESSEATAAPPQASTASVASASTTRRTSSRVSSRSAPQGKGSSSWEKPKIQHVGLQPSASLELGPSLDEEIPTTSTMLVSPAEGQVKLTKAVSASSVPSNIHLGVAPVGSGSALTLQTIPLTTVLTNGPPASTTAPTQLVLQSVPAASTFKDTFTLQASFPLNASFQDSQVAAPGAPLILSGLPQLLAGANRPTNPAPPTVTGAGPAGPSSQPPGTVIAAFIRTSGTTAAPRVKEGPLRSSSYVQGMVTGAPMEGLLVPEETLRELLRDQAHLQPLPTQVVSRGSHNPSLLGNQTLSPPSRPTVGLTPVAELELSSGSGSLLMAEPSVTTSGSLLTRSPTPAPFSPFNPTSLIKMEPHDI
Sequence of SPIB (Q01892 whole entry): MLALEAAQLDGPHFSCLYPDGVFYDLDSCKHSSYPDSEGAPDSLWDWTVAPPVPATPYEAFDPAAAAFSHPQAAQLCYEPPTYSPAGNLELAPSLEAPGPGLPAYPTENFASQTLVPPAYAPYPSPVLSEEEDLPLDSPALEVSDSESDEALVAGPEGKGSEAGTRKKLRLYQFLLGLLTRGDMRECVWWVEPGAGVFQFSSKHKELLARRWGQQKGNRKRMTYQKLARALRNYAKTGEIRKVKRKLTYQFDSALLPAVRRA
Sequence of ELF1 (P32519 whole entry): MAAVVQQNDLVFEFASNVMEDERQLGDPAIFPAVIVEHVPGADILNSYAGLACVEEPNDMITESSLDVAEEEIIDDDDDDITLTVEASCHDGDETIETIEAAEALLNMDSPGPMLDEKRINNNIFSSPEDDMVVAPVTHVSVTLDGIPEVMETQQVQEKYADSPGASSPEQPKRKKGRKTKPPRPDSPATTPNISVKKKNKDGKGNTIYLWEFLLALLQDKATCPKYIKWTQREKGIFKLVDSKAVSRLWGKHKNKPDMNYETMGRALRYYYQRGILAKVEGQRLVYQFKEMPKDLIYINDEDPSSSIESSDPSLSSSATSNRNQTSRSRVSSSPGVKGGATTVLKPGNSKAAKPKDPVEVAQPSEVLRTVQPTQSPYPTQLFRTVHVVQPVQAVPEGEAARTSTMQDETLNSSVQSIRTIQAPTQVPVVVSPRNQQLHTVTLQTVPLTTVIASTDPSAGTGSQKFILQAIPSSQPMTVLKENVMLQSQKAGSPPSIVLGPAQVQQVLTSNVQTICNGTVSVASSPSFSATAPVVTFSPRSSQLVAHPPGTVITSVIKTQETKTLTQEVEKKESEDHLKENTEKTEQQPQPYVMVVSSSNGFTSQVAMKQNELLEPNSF
Sequence of ETV1 (P50549 whole entry): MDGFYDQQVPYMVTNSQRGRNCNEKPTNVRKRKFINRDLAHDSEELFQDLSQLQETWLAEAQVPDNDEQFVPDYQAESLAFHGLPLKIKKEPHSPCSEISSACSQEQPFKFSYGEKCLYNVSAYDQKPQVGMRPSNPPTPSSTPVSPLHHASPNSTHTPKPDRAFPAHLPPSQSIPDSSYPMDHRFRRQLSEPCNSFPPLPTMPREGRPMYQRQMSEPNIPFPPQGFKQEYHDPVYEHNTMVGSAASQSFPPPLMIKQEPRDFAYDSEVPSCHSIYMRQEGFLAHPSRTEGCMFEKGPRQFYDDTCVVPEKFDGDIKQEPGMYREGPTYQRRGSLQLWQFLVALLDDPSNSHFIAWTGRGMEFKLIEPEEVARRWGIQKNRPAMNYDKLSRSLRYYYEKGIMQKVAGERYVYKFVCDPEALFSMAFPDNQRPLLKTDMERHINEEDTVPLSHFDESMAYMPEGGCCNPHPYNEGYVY

In the case of GTGTCC, the binding signal is 1.03 fold enrichment (6-mer frequency, TF over GST control) in [1]; 1.07 fold enrichment (6-mer frequency, TF over GST control) in test [2]; 1.1 fold enrichment (6-mer frequency, TF over GST control) in test [3]; 1.13 fold enrichment (6-mer frequency, TF over GST control) in test [4]; 1.1 fold enrichment (6-mer frequency, TF over GST control) in test [5]; 1.08 fold enrichment (6-mer frequency, TF over GST control) in test [6]. For the same sequence, the binding signal is 1.08 fold enrichment (6-mer frequency, TF over GST control) in test [7]; 1.13 fold enrichment (6-mer frequency, TF over GST control) in test [8]; 1.1 fold enrichment (6-mer frequency, TF over GST control) in test [9]; 1.16 fold enrichment (6-mer frequency, TF over GST control) in test [10]; 1.2 fold enrichment (6-mer frequency, TF over GST control) in test [11]; 1.08 fold enrichment (6-mer frequency, TF over GST control) in [12]. For the same sequence, the binding signal in [13] was 1.02 fold enrichment (6-mer frequency, TF over GST control); in test [14], 1.06 fold enrichment (6-mer frequency, TF over GST control); in test [15], 1.16 fold enrichment (6-mer frequency, TF over GST control); in [16], 1.34 fold enrichment (6-mer frequency, TF over GST control); in [17] it was 1.1 fold enrichment (6-mer frequency, TF over GST control); in [18], 1.2 fold enrichment (6-mer frequency, TF over GST control). In addition, the binding signal in test [19] was 1.02 fold enrichment (6-mer frequency, TF over GST control).
